Laboratory results reported in paper PMC4336329 (PLoS ONE, 2015).
Screen size: about 310,000 compounds; about 14,000 (4.5%) showed an effect of 50% or more. The effect is printed as a negative number. Many of the other results were omitted from the sample, so strong results are more common in it than they were.

target: human ether-à-go-go-related gene (hERG) potassium channel (human, UniProt Q12809); assay: primary screen, population patch clamp on CHO cells stably expressing hERG; higher = less effect of the substance
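Also: peak tail current of the secondary pulse compared with the same well before compound.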

human ether-à-go-go-related gene (hERG) potassium channel, sequence (Q12809 whole entry, looked up): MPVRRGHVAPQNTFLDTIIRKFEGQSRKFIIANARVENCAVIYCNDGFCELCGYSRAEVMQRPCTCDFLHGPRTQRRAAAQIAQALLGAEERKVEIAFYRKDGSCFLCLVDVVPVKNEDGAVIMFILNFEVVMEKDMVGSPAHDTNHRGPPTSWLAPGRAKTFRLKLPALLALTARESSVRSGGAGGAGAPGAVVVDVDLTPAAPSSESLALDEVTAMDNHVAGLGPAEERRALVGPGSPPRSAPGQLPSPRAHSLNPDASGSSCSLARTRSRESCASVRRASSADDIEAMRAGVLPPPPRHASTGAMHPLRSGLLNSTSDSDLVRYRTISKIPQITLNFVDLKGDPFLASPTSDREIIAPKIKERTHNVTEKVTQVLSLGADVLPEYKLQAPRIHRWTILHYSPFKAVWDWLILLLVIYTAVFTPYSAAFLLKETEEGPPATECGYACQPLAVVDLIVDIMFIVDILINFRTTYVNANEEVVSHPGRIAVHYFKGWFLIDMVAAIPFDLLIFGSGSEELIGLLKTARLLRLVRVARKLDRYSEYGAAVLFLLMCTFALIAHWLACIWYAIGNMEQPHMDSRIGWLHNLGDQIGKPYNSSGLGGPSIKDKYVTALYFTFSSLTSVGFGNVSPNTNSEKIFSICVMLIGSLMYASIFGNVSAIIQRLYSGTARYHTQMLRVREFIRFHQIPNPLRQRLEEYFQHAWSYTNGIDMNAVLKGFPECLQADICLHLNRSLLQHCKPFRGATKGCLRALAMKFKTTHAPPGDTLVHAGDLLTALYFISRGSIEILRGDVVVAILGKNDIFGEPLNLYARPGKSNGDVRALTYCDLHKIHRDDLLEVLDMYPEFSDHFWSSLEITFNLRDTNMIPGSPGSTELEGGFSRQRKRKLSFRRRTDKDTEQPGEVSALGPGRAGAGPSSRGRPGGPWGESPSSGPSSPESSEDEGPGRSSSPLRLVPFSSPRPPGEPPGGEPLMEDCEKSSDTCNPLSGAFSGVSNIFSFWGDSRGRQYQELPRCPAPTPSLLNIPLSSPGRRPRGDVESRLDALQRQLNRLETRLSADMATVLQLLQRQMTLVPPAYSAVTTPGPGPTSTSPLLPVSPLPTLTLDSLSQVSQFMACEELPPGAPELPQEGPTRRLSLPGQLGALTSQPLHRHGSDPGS

Row | Compound | hERG current change (%, negative = inhibition) at 10uM
1 | CC(=O)N(CCCN1CCOCC1)Cc1ccncc1.Cl | 16.4%
2 | O=C(C[n+]1ccc(C(=O)N/N=C/c2ccc(O)cc2)cc1)c1ccccc1.[Br-] | -6.07%
3 | O=c1[nH]c(=O)n(-c2ccc(F)cc2)c(O)c1/C=C1\C=Nc2ccccc21 | 6.63%
4 | CN(C)C(CNC(=O)c1cc(S(=O)(=O)N(C)c2ccc(F)cc2)ccc1Cl)c1ccco1 (stereo not shown) | -28.3%
5 | Cc1ccccc1Cn1nc(C)c(NC(=O)c2nc3n(n2)C(C(F)F)CC(C)N3)c1C (stereo not shown) | 0.0862%
6 | CC(C)(C)NC(=O)N1CCCN(c2ccc(C(F)(F)F)cn2)CC1 | -0.47%
7 | CCCCCCCN1CCC(=O)N(CCO)CC1 | -54.3%
8 | CCn1c(SCc2nc(-c3ccccc3)no2)nnc1-c1cccs1 | -61.2%
9 | COCCn1c(CN2CCN(c3ccc(OC)cc3)CC2)nc2c1c(=O)n(C)c(=O)n2C | -9.23%
10 | Cc1cc(C(F)(F)F)c(C#N)c(SCC(=O)NC2CC2)n1 | -4.11%
11 | COc1ccccc1N1CCN(C(=O)Cn2c(=O)[nH]c3ccsc3c2=O)CC1 | -1.18%
12 | NC(=O)c1ccc2c(c1)OCCO2 | 6.04%
13 | Cc1ccc(N(CC(=O)Nc2c(C)cccc2C)S(C)(=O)=O)cc1 | 1.65%
14 | CCOc1cccc2sc(N(CCN(CC)CC)C(=O)c3cccc([N+](=O)[O-])c3)nc12.Cl | -75%
15 | CC(=O)N1CCc2c(sc(NC(=O)C3CCCN3S(=O)(=O)c3cccs3)c2C(N)=O)C1 (stereo not shown) | -2.88%
16 | Cc1ccc(CSc2nnc(-c3cccnc3)n2N)cc1 | 18%
17 | COc1ccc(C(=O)CSc2nnc(-c3ccoc3C)n2CC2CCCO2)cc1 (stereo not shown) | -11.7%
18 | O=C(O)c1cccc2c(-c3ccccc3)c(-c3ccccc3)[nH]c12 | 18.5%
19 | O=C1NCCN1CCNS(=O)(=O)c1cc(C(F)(F)F)cc(C(F)(F)F)c1 | 17.2%
20 | Cc1ccc2c(c1)NC(=O)C(CC(=O)NCCCN1CCCC1=O)O2 (stereo not shown) | 16.5%
21 | CN(C)S(=O)(=O)c1cccc(NC(=O)CNC2CCCCC2)c1.O=C(O)C(=O)O | 5.24%
22 | c1cnc2ccc(C(c3nnnn3C3CCCCC3)N3CCCCC3)cc2c1 (stereo not shown) | -15.6%

Row | Compound | hERG current change (%, negative = inhibition) at 10uM
23 | CC(NC(=O)C(C)(C)C)C(c1cccs1)N1CCN(Cc2ccccc2)CC1 (stereo not shown) | -14.3%
24 | N#Cc1ccc(Oc2ccc(C(F)(F)F)cc2NC(=O)c2ccc(F)cc2)cc1 | -70.2%
25 | COc1ccc(CNS(=O)(=O)CCNC(=O)c2cccc(OC)c2)cc1 | -78.1%
26 | CCOC(=O)c1sc(NC(=O)c2cc(S(=O)(=O)N3CCOCC3)ccc2C)nc1C | -60.9%
27 | COc1ccc(NC(=O)CCN2CCN(S(=O)(=O)c3ccc(Cl)cc3)CC2)cc1 | -27.1%
28 | COc1ccc(NC(=O)CN(C)C(=O)/C=C/c2cn(-c3ccccc3)nc2-c2ccc(C)cc2)cc1 | 13.8%
29 | COc1ccc(-c2noc(CCCC(=O)Nc3cccnc3)n2)cc1OC | -6.97%
30 | CC1CCN(CCCCOc2ccc(C(=O)c3ccccc3)cc2)CC1.O=C(O)C(=O)O | -77%
31 | Cc1ccc(-c2csc(NC(CO)c3nc4ccccc4n3CCOCCO)n2)cc1 (stereo not shown) | -47.3%
32 | CCC(C(=O)NCCCN(CC)Cc1ccccc1)n1nc(C)c2sc3ccccc3c2c1=O (stereo not shown) | -68.1%
33 | Cc1ccc(SCc2[nH]nc3c2C(c2cccnc2)C(C#N)=C(N)O3)cc1 (stereo not shown) | -2.64%
34 | COc1ccc(F)cc1S(=O)(=O)Nc1ccc2c(c1)OCO2 | 6.15%
35 | O=c1c2ccccc2[nH]c(=S)n1-c1ccc2c(c1)OCO2 | 13.1%
36 | CSc1ncc(CN2CCc3c([nH]c4ccccc34)C2c2cccc(C)n2)cn1 (stereo not shown) | -13.8%
37 | Cc1ccc(Nc2nnc(SCc3ccccc3)s2)cc1 | 11.9%
38 | O=C(CNC(=O)/C(=C\c1ccc(F)cc1)NC(=O)c1ccccc1)OCc1ccccc1 | -80.7%
39 | CCCNc1c(NS(=O)(=O)c2ccc(OC)c(OC)c2)c(=O)oc2ccccc12 | -74.1%
40 | O=P1(NCCCn2cc[n+](Cc3nc4ccccc4[nH]3)c2)C=C(c2ccccc2)OC(c2ccccc2)=C1.[Cl-] | -63%
41 | Cc1cc(NCC2CCCO2)n2c(nc3ccccc32)c1C#N (stereo not shown) | -21.2%
42 | CC(=O)Nc1ccc(-c2csc(NC(=O)C3CCN(S(=O)(=O)c4cccs4)CC3)n2)cc1 | -2.9%
43 | CCOC(=O)c1ccc(Cl)c(S(=O)(=O)N2CCCC2)c1 | 23.8%
44 | Cc1ccc(CNC(=O)CCC2CCCN(Cc3cccc4cccnc34)C2)o1 (stereo not shown) | -66%

Row | Compound | hERG current change (%, negative = inhibition) at 10uM
45 | COc1ccc(Nc2nc(N)c([N+](=O)[O-])c(N3CCCC3)n2)cc1 | -22.8%
46 | CC(=O)NCCC(=O)N1CCCC(CNC(=O)c2ccc(-c3ccccc3)cc2)C1 (stereo not shown) | -0.511%
47 | CCN(CC)C(=O)c1ccc(S(=O)(=O)NCc2cccnc2)cc1 | 13.9%
48 | COC(C(=O)N/N=C(\C)CC(=O)Nc1ccc(N(C)C)cc1)c1ccccc1 (stereo not shown) | 15.3%
49 | COc1ccc(NC(=O)c2cc([N+](=O)[O-])ccc2N2CCCCC2)cc1 | 4.86%
50 | COc1ccc(CC(=O)c2ccc(O)cc2O)cc1 | -3.19%
51 | CCN(CC(=O)NCc1cccs1)C(=O)c1ccc(S(=O)(=O)Nc2ccccc2)cc1 | -15.6%
52 | COc1ccc(C(=O)OCc2cc(=O)n3c(C)csc3n2)cc1F | -2.77%
53 | CC1CC(C)CN(CCCOc2ccccc2[N+](=O)[O-])C1.O=C(O)C(=O)O (stereo not shown) | -35.5%
54 | CCN(CC)C(=O)C1CCCN(C(=O)Nc2ccc(NC(=O)N3CCCC(C(=O)N(CC)CC)C3)cc2)C1 (stereo not shown) | -11.5%
55 | Cc1ccc(/C=C(\NC(=O)c2ccccc2)C(=O)NCC2CCCO2)o1 (stereo not shown) | -5.4%
56 | CCc1nn(-c2cc(Oc3cccc4ccccc34)nc(-c3ccccc3)n2)c(N)c1C#N | 23.3%
57 | COc1ccc(CCNC(=O)CCn2c(=O)c3ccccc3n(CC(=O)NCC3CCCO3)c2=O)cc1OC (stereo not shown) | 8.86%
58 | CC(C)c1csc(CN2CCCC(CCC(=O)NCc3ccccc3F)C2)n1 (stereo not shown) | -34.3%
59 | CCN(C(=O)COC(=O)c1cc(Cl)ccc1OC)c1c(N)n(Cc2ccccc2)c(=O)[nH]c1=O | 4.46%
60 | Cl.Nc1c2c(nc3ccccc13)CCCC2 | -39.7%
61 | CN(C)S(=O)(=O)N1CCN(C(=O)c2ccc3c(c2)OCO3)CC1 | 10%
62 | COC(=O)C(NNc1ccc(F)cc1)(NC(=O)c1ccccc1)C(F)(F)F (stereo not shown) | -3.67%
63 | CC1CN(CCOc2ccc([N+](=O)[O-])cc2)CC(C)O1.O=C(O)C(=O)O (stereo not shown) | -46.2%
64 | CN1CCN(c2ccc([N+](=O)[O-])cc2C(=O)c2ccccc2)CC1 | -54.2%
65 | CNCc1ccccc1Sc1cccc(O)c1.O=C(O)/C=C\C(=O)O | 7.03%
66 | CCOc1ccc(S(=O)(=O)N2CCC(C(=O)NCc3ccco3)CC2)cc1 | -53%

Row | Compound | hERG current change (%, negative = inhibition) at 10uM
67 | O=C(Nc1ccc2ccccc2c1)N1CCN(c2ncccc2C(F)(F)F)CC1 | -7.58%
68 | O=C(O)CC1(CC(=O)Nc2ccc(Cl)cc2C(=O)c2ccccc2)CCCC1 | 6.78%
69 | Cc1ccc(S(=O)(=O)N2CCCC2)cc1C(=O)NCc1ccccn1 | 5.54%
70 | COc1ccc(CCC(C)NCCc2ccc(Cl)cc2Cl)cc1 (stereo not shown) | -71.8%
71 | O=C(c1ccco1)N1CCN(S(=O)(=O)c2ccc3c(c2)OCCO3)CC1 | -0.283%
72 | CCOc1ccc(N(CC(=O)NC(C(C)C)C(C)C)S(=O)(=O)c2ccc(OC)c(OC)c2)cc1 | 38%
73 | CC(/C=N/NC(=O)c1nnn(-c2nonc2N)c1C(C)C)=C\c1ccco1 | 8.07%
74 | CCOc1ccc(NC(=O)CSc2nnc(-c3ccccc3)n2N)cc1 | 6.02%
75 | COc1ccc(CCNS(=O)(=O)c2ccc(-n3cnnn3)cc2)cc1OC | -26%
76 | COc1ccc(N(CC(O)CN2CCOCC2)S(=O)(=O)c2ccc(C)cc2)cc1 (stereo not shown) | -45.2%
77 | CCNC(=O)NC1(C(=O)N2CCC(Cc3ccccc3)CC2)CCCCC1 | 21.7%
78 | Cc1ccc(C2CC(c3cccs3)=NN2C(=O)CSC2=NCCS2)cc1 (stereo not shown) | -2.21%
79 | Cc1sc(NC(=O)C2=COCCO2)nc1-c1ccc(Cl)cc1 | 13%
80 | CCOc1ccccc1N1C(=O)NC(=O)C(CCc2ccncc2)(CCc2ccncc2)C1=O | -29.6%
81 | COc1cc(C(CCN2CCCCC2)c2c(OC)cc(OC)c3c(-c4ccccc4)cc(=O)oc23)cc(OC)c1OC (stereo not shown) | -67%
82 | Cc1cc(NCCO)c2ccccc2n1.Cl | 6.81%
83 | COc1ccc(NC(=O)CSc2nnc(-c3cccs3)n2Cc2ccco2)cc1OC | -60.6%
84 | O=C(CCN1CCN(c2ccc(F)cc2)CC1)Nc1ccccc1F | -43%
85 | COC(=O)C(NC(=O)c1ccccc1)=C(C)C | 0.816%
86 | CCN(CC(=O)NCc1cccs1)C(=O)/C=C/c1ccc(OC)c(OC)c1 | -23.5%
87 | Cc1ccc2nc(C3CCN(C(=O)NCc4ccccc4)CC3)[nH]c2c1 | -30%
88 | COc1ccc(-c2noc(N3CCCC(C(=O)Nc4ccccc4F)C3)n2)cc1 (stereo not shown) | 15.5%
